Shown are actives, neighbours in structure and some others; about 2.4% of the full set was active somewhere.
HSF1 inh: HSF1 inhibitors in luciferase reporter cells, primary screen, cell-based, NIH3T3, luminescence. NIH3T3-HGL HSE-luciferase, MG132-induced, luminescence 8 h; active compounds read low. 300,000 tested, 0.77% active. AID 2098, 2009. activity change, negative = inhibition, % at 7.5 µM (by protocol);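 active = more than half of replicate wells show activity change below -50%, luminescence cut by over half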;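 note: luciferase reports HSF-1 transcriptional activity via heat shock element; 0% = median of DMSO wells and -100% = zero luminescence signal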
PPC-1+TRAIL kill: compounds killing PPC-1 cancer cells with TRAIL present, primary screen, TRAIL potentiator project, ATPLite luminescence, uHTS | PPC-1 cells + TRAIL, ATPLite viability luminescence | AID 1443, 2008 | cell killing (% activity), % at 4 µM or 5 µM | 220,000 tested, 0.41% active;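 active = cell killing above 50% in the first pass at 4 µM, then a duplicate retest at 5 µM averaging 50% or more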;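 note: plate controls were cells with TRAIL plus DMSO for no effect and medium-only wells lacking cells for full effect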
STAT1 inh: STAT1 signaling inhibitors, primary screen, cell-based, HTS, luciferase reporter. NIH 3T3 STAT1-luciferase reporter, IFN-gamma, luminescence. inhibition, % at 5.5 µM. 200,000 tested, 0.35% active. AID 920, 2007;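 active = inhibition above a set limit, the mean inhibition across all tested compounds plus 3 SD, cut at about 34% in these data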;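 note: 0% = IFN-gamma with DMSO and 100% = IFN-gamma with 300 µM nifuroxazide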
STAT3 inh-1: IL-6 driven STAT3 reporter inhibitors, primary screen, U3A cells, luciferase, luminescence, MLSCN library | AID 862, 2007 | IL-6 STAT3-luciferase reporter; host cell line lacks STAT1 | 190,000 tested, 0.89% active | inhibition, % at 5.5 µM;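 active = inhibition above the mean inhibition across all screened compounds plus 3 SD, cut at about 44% in these data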;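 note: 0% = DMSO only wells and 100% = 100 µM nifuroxazide control wells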
HSP90 refold inh: HSP90 inhibitors, primary screen, cell lysate, luminescence; 290,000 tested, 0.91% active; inhibition, % at 5.6 µM; Rabbit reticulocyte lysate, luciferase refolding luminescence, 3 h;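 active = inhibition above the screen-wide mean plus 3 SD, computed separately per campaign, cut at about 16% in these data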;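 note: 0% = DMSO wells and 100% = 60 µM geldanamycin wells; inhibitors lower the luminescence because luciferase stays unfolded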
C8 TRAIL sens: viability loss with TRAIL in NB7+C8 cells, primary screen, TRAIL sensitizer project, cell-based, ATPlite luminescence | inhibition (viability loss, TRAIL sensitization), % at 10 µM | AID 624354, 2012 | 360,000 tested, 1% active;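 active = compounds causing at least 50% loss of cell viability in the single-dose screen, relative to plate controls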
STAT3 inh-2: STAT3 reporter inhibitors, retest of hits, confirmation, U3A cells, luciferase, luminescence. shares compounds with STAT3 inh-1. IL-6 STAT3 luciferase reporter; cell line lacks STAT1. inhibition, % at 5.7 µM. 1,200 tested, 45% active. AID 1265, 2008;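 active = inhibition above the hit cutoff computed for the primary STAT3 screen, cut at about 44% in these data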;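 note: 0% = IL-6 plus DMSO and 100% = IL-6 plus nifuroxazide control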
NFkB inh STAT3ct: NF-kB reporter inhibitors in human cells, confirmation, counter-screen for STAT3 inhibitor project, cell-based, HEK293T, luciferase, TNF-alpha stimulus; shares compounds with STAT3 inh-1; TNF-alpha induced; inhibition, % at 5.7 µM; 1,200 tested, 36% active;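 active = inhibition above the mean of solvent-only control wells plus 3 SD, cutoff set per campaign, cut at about 13% in these data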;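 note: 0% = TNF-alpha with DMSO and 100% = TNF-alpha with MG high control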
STAT1 inh 2: STAT1 reporter inhibitors, IFN-gamma induced, confirmation, counter-screen for STAT3 inhibitor project, cell-based, NIH 3T3, luciferase luminescence; 1,200 tested, 27% active; AID 1317, 2008; NIH 3T3 STAT1-luciferase reporter; inhibition, % at 5.7 µM; shares compounds with STAT3 inh-1;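 active = inhibition above the mean plus 3 SD of solvent-only control wells, limit set per screening run, cut at about 16% in these data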;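 note: 0% = DMSO with IFN-gamma and 100% = nifuroxazide control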
An asterisk follows results filed as active; ? = inconclusive; · = no result shown.

SMILES	HSF1 inh	PPC-1+TRAIL kill	STAT1 inh	STAT3 inh-1	HSP90 refold inh	C8 TRAIL sens	STAT3 inh-2	NFkB inh STAT3ct	STAT1 inh 2
CCOC(=O)C1=CCN(S(=O)(=O)c2ccccc2F)C1c1cccc(C)c1 (stereo not given)	·	·	·	·	·	-8.9	·	·	·
Cc1c(C(C)C)c(=O)n(-c2ccc(S(=O)(=O)NC3CCCCC3)cc2)n1C	-0.2	24.7	22.1	52.9*	-3.6	18.2	58.8*	14.2*	21.1*
Cn1c(=O)c2[nH]c(NN=Cc3cccc(Br)c3)nc2n(C)c1=O	·	·	·	·	·	27.8	·	·	·
COc1ccc(/C=C2/SC(=S)N(CCC(=O)O)C2=O)cc1	?	12.8	17.1	56.8*	7.9	3.3	57.3*	31.8*	12.0
CC(=O)CSc1nc2cc3c(cc2cc1C#N)OCCO3	-5.0	48.4	13.4	77.7*	-1.9	67.2*	28.2	0.6	-94.5
COc1cccc(C(CCc2cc(OC)c(OC)c(OC)c2)NC(C)=O)c1 (stereo not given)	·	·	·	·	·	3.7	·	·	·
C=CCOC(=O)Nc1nc(CCNC(=O)OC(C)(C)C)c(C(=O)OC)s1	·	·	·	·	·	6.8	·	·	·
CSc1cccc(NC(=O)C2CCCN(S(C)(=O)=O)C2)c1 (stereo not given)	·	·	·	·	·	-2.5	·	·	·
COc1ccc(C(=O)c2ccccc2)c2c(O)ccc(C(=O)c3ccccc3)c12	3.0	3.6	9.0	65.2*	7.4	9.9	61.6*	15.6*	-0.6
COc1cccc(OC(=O)c2ccccc2)c1OC(=O)c1ccccc1	·	·	·	·	·	7.9	·	·	·
CCc1ccc(CN2CCN(C(=O)c3cccc(OC)c3OC)CC2)cc1	-0.2	21.8	4.3	59.7*	-0.3	18.4	41.1	10.2	6.3
Cc1ccc(NC(=O)Cc2nn(C)c(=O)c3ccccc23)cc1F	-0.6	-10.5	30.1	84.8*	5.5	16.7	76.7*	25.3*	22.6*
O=C(Nc1ccc(Oc2ccccc2)cc1)c1cnc2n(c1=O)CCS2	-20.2	5.4	13.9	77.6*	-1.3	26.5	72.7*	11.2	13.5
O=C(c1ccc(CNS(=O)(=O)c2ccccc2)cc1)N1CCN(Cc2ccccc2)CC1	2.4	2.2	3.4	44.4*	2.1	30.7	27.6	5.5	-16.2
Cc1c(C(=O)Nc2ccc3c(c2)OCCO3)sc2nc(-c3ccccc3)cn12	11.5	23.8	34.3*	51.0*	2.6	14.7	42.3	1.7	10.4
CC(O)(c1cccnc1)c1nc(-c2cccc(C#N)c2)cs1 (stereo not given)	·	·	·	·	·	2.1	·	·	·
Cc1cccc2cc3c(N)c(C#N)sc3nc12	-54.1*	9.9	-11.4	50.2*	0.1	2.6	29.5	-6.6	-27.3
O=C(Nc1nc(-c2ccc(Cl)s2)cs1)c1ccncc1	-5.5	6.5	1.6	66.5*	-0.9	10.8	56.4*	12.2	10.1
Cc1ccc(OCC(=O)c2cc(C)n(-c3ccccc3)c2C)c([N+](=O)[O-])n1	-61.8*	-2.4	26.6	60.6*	0.9	27.6	44.6*	14.7*	3.0
CC(=O)OC[C@@H]1CN(Cc2ccccc2)C[C@H](n2cnc3c(N4CCOCC4)ncnc32)O1	·	·	·	·	·	-4.8	·	·	·
O=S1(=O)CC(N2CCN(Cc3ccccc3F)CC2)CN1Cc1cn(Cc2cccc(Cl)c2)nn1 (stereo not given)	·	·	·	·	·	-22.1	·	·	·
O=C(CCC1CCN(Cc2nccs2)CC1)Nc1ccccc1	·	·	·	·	·	5.0	·	·	·
N#Cc1cc2nc(O)c(O)nc2cc1[N+](=O)[O-]	·	·	·	·	·	-4.9	·	·	·

Source: PubChem BioAssay
